Several values for one entry are separate records, joined by “and”; a condition that tells them apart may be missing. Identical values can stand only once. About 10,000 (2.8%) of roughly 360,000 compounds were called active. About 4% were inconclusive and are not listed. Shown is part of a subset that was picked to be rich in actives. Unmarked numbers belong to inactive results. The call rests on the fitted dose curve; in most records, active means well fitted inhibition curve with a large enough effect; inconclusive means small, poorly fitted or top-dose-only effect; inactive means flat fitted curve, though single readings scatter.
On the % scale 0 is the no-effect control and ±100 the full control effect; potency means the concentration at half of the fitted maximal effect.

Sequence of Serine/threonine-protein kinase PLK1 (Homo sapiens) (P53350 whole entry, looked up, the tested form may be a part): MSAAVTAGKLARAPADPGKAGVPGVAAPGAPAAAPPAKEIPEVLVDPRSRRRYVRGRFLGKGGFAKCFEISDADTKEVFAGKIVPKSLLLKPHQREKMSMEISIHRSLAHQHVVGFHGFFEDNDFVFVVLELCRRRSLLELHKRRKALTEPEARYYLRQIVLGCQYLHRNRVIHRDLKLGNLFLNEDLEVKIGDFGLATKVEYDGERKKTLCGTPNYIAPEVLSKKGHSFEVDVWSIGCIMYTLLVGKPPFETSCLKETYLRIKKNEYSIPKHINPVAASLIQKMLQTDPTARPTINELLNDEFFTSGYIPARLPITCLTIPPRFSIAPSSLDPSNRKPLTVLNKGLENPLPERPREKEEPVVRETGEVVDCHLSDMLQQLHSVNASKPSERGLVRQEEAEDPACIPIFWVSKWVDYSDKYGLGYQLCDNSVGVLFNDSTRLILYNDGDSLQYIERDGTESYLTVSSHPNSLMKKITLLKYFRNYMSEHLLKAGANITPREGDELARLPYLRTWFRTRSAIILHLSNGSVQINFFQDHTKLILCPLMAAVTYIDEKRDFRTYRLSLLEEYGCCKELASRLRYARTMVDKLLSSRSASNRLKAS

The assay has as its target Serine/threonine-protein kinase PLK1 (Homo sapiens) (UniProt P53350). Description: qHTS for Inhibitors of PLK1-PDB (polo-like kinase 1 - polo-box domain): Primary Screen. Further: nearly all actives have a fitted effect of over 65% in size. On max response, negative = inhibition: series mostly up to about 57 µM. Particulars: Plk1 PBD binding of FITC phosphopeptide, fluorescence polarization. In general terms: In qHTS, concentration-response curves come from the screen itself.
Take `COc1cccc(Nc2nnc(SCC(=O)N3CC(=O)Nc4ccccc43)s2)c1`: the Potency is 26.7 µM (active). With `O=C(NC1CCCC1)C1c2ccccc2OCC(=O)N1Cc1ccccc1` (centres undefined), the max response, negative = inhibition was -5.56%. For `Cn1nnnc1-c1cc(Cl)cc(Cl)c1`, the Potency is 26.7 µM (active). Regarding `O=c1cnnc(Nc2ccccc2)[nH]1`, the max response, negative = inhibition is -9.72%. On the same count and under the same terms, in the case of `O=C(NCc1ccccc1)C1c2ccccc2OCC(=O)N1CCCN1CCOCC1` (centres undefined) it was -0.492%. Still for that read-out and setting: in the case of `O=C(Nc1ccc(Cl)cc1)c1csc([C@H]2C[C@H](O)[C@@H](CO)O2)n1` it was -10.3%.

For `O=C1/C(=C/c2ccc(F)cc2)SC(=S)N1CCCC(=O)N1CCCCC1CCO` (centres undefined), the max response, negative = inhibition was -15.9%. On to `O=C(c1ccccc1Oc1ccccc1)N1CCN(c2ccc(F)cc2)CC1`, for which the Potency is 26.7 µM (active). `Cc1ccccc1CC1(CO)CCCN(C(=O)c2cc(-c3ccccc3)no2)C1` (centres undefined): the max response, negative = inhibition is -5.7%. In the case of `CCc1nc2ccc(C(=O)N3CCN(S(=O)(=O)CC)CC3)cn2c1N(C=O)CCC(C)C`, the max response, negative = inhibition was -4.19%.

Take `COc1ccc2cc1Oc1ccc(cc1)C[C@H]1c3cc(c(OC)cc3CCN1C)Oc1c(O)c(OC)cc3c1[C@H](C2)N(C)CC3`: the max response, negative = inhibition was -6.01%. Same read-out and setting: in the case of `Cc1ccc(NC(=O)[C@H](Cc2ccccc2)NC(=O)CC[C@H]2O[C@@H](n3ccc(=O)[nH]c3=O)[C@H](O)[C@@H]2O)cc1C` it was -5.11%; in that of `Cc1ccc(C(=O)Nc2c(C#N)c(C)c(C)n2Cc2ccccc2)cc1`, -3.45%; in that of `Cc1nc(Cl)c(C#N)c2c1CCCC2`, -17.7%. Take `COc1cc(/C=N/NC(=S)Nc2cccnc2)cc(OC)c1O`: the max response, negative = inhibition was -21%. Regarding `CCCNC(=S)N1CCC(NC(=O)c2ccc(OC)cc2)CC1`, the max response, negative = inhibition is -7.7%. Still for that read-out and setting: the same measure for `COc1cc(NC(=O)c2cc(-c3ccc(F)cc3OC(C)C)n[nH]2)cc(OC)c1OC`: -10.2%; for `COc1cc(C(=O)NCc2ccncc2)cc(Br)c1OCc1ccccc1`: -15.6%. With `C[C@H]1CCC(=O)N([C@H](CSc2ccccc2)Cc2ccccc2)CC1`, the max response, negative = inhibition is -3.56%. On to `Cn1c(Cc2cccc3ccccc23)nnc1SCC(=O)N1CCN(c2cccc(Cl)c2)CC1`, for which the Potency is 29.9 µM (active). `Nc1[nH]c(C(=O)c2ccccc2)c(-c2ccc(Br)cc2)c1C(=O)NC1CC1`: the max response, negative = inhibition was -9.8%.

For the compound `Nc1[nH]c(=S)nc2nc(-c3ccccc3)c(-c3ccccc3)nc12`, the Potency was 21.2 µM (active). As for `CC(=O)c1ccc(Nc2nc(C(N)c3ccccc3Cl)cs2)cc1` (centres undefined), the max response, negative = inhibition was -10.4%. On the same count and under the same terms, the same measure for `CCOC1=C2[C@H]([C@H]3C(=O)N(c4ccccc4)C(=O)[C@H]3C1)[C@@H](c1ccccc1)N(S(=O)(=O)c1ccc(C)cc1)[C@H]2c1ccccc1`: 1.42%; for `C[C@@H]1CN([C@@H](C)CO)C(=O)CCCn2nncc2CO[C@H]1CN(C)Cc1ccc(C(F)(F)F)cc1`: -1.98%; for `CCCn1c(SCC(=O)Nc2c(C)cccc2C)nnc1C(C)C`: -7.66%. Still for that read-out and setting: in the case of `CCOC(=O)COc1nc(C)cc(C(F)(F)F)c1C#N` it was -6.94%. In the case of `O=C(O)c1ccc2c(=O)n3c(nc2c1)/C(=C/c1ccc(OC(F)F)cc1OC(F)F)CC3`, the Potency is 10.6 µM (active).

As for `COC(=O)c1ccc2nc(-c3ccc(Cl)cc3)c(Cc3cccc(F)c3)n2c1`, the max response, negative = inhibition is 1.38%. `Cn1c(=O)[nH]c(=O)c2c1[nH]c(=S)n2Cc1ccccc1`: the Potency was 23.8 µM (active). Turning to `O=C(NCCCCO)C(F)(F)C(F)(F)C(F)(F)C(=O)NCCCCO`, the Potency is 18.9 µM (active). In the case of `COC(=O)[C@]12CCCCC=C1N(Cc1ccccc1)C(=O)[C@H](CC(=O)NCc1ccc(C)o1)C2`, the max response, negative = inhibition is -1.64%. Same read-out and setting: the same measure for `CCN(C(=O)COC(=O)Cc1c(F)cccc1Cl)c1c(N)n(Cc2ccccc2)c(=O)[nH]c1=O`: 4.8%; for `Cn1c(SCC(=O)Nc2nccs2)nnc1-c1cccnc1`: -6.93%. For the compound `O=C(Oc1ccccc1C(=S)N1CCCCC1)c1cc([N+](=O)[O-])cc([N+](=O)[O-])c1`, the Potency is 2.12 µM (active) and 2.67 µM (active). As for `CCOC(=O)c1sc(=NC(=O)/C=C/c2cccs2)n(C)c1C`, the Potency was 26.7 µM (active). On to `O=C(c1ccc(Cl)c(Cl)c1)N1CCCC1`, for which the max response, negative = inhibition is -20.7%. With `O=C1C=C(c2ccc(Cl)cc2)C(=O)N1Nc1ccccc1`, the Potency is 6.7 µM (active).

Turning to `CC(=O)Nc1ccc(NC(=O)CSc2nnc(C3CC3)n2-c2ccccc2)cc1`, the max response, negative = inhibition was 7.6%. The same measure, in the same setting: in the case of `CC1(C(=O)NCc2cccc3ccccc23)CCN1Cc1ccc(-c2ccccc2)o1` (centres undefined) it was -8.62%. On the same count and under the same terms, in the case of `COC(=O)c1c(NC(=O)C(=O)N2CCCCC2)sc2c1CC(C)(C)OC2` it was -13.1%. Still for that read-out and setting: the same measure for `CCc1nc2ccc(C(=O)NCCNC(C)=O)cn2c1N(CC)Cc1cccc(Br)c1`: -0.869%; for `CCOC(=O)c1c(C)[nH]c(C)c1C(=O)COC(=O)/C=C/c1cccc([N+](=O)[O-])c1`: 1.23%. Regarding `O=C(Cn1nnc(N2CCCCC2)n1)c1ccc(Cl)c(Cl)c1`, the max response, negative = inhibition was -14.1%.

Consider `CCOC(=O)c1c(-n2cnnn2)sc(C)c1C`, for which the Potency was 26.7 µM (active). For the compound `CC(C)(C)c1cc(CN2CCN(CCC#N)CC2)cc(C(C)(C)C)c1O`, the Potency is 8.44 µM (active).

As for `NS(=O)(=O)c1ccc(CCNC(=O)CN2C(=O)c3ccccc3S2(=O)=O)cc1`, the max response, negative = inhibition was -4.84%. Regarding `Nc1ncnc2c1ncn2[C@@H]1O[C@H](CNC(=O)[C@H](N)Cc2cccnc2)[C@@H](O)[C@H]1O`, the max response, negative = inhibition was -2.93%. Still for that read-out and setting: the same measure for `O=C(Cc1ccccc1Cl)N1CCN(c2ccccn2)CC1`: -14.6%; for `COc1ccccc1CNc1nc(Nc2ccccc2Cl)c2sccc2n1`: 5.05%; for `CC(C)CNC(=O)C1(C)CCCN1C(=O)CSc1ccccc1` (centres undefined): -9.29%. For `CCCc1cc(=O)oc2c(C)c(OCC(=O)NCc3ccccn3)ccc12`, the max response, negative = inhibition was 0.145%. Turning to `O=C(NCCN1CCN(C(=O)c2cccc([N+](=O)[O-])c2)CC1)C(=O)NCc1ccc(Cl)cc1`, the max response, negative = inhibition was 2.99%. On to `Cc1nn(C(=O)c2ccoc2C)c(N)c1-c1ccccc1`, for which the max response, negative = inhibition is -3.12%. As to `O=C(NNC(=O)c1ccccc1[N+](=O)[O-])Nc1ccccc1C(F)(F)F`, the max response, negative = inhibition was -9.97%. For the compound `Nc1ccc(-c2nnc(-c3ccc(-c4ccccc4)cc3)o2)cc1`, the Potency was 13.4 µM (active). As to `CCc1nc2ccc(C(=O)NC3CCN(Cc4ccccc4)CC3)cn2c1N(C)CCN1CCOCC1`, the max response, negative = inhibition is -5.14%. On the same count and under the same terms, in the case of `Cc1cccc(C)c1NC(=O)C(c1ccc(C(F)(F)F)cc1)n1c(=O)c(-c2ccco2)nc2ccccc21` (centres undefined) it was -16.2%. For `Cn1c(=O)[nH]c(=O)c2c1nc(N1CCN(CCO)CC1)n2CCSc1nc2ccccc2s1`, the max response, negative = inhibition is -15.4%. On the same count and under the same terms, the same measure for `Cc1nnsc1S(=O)(=O)Cc1ccccc1Cl`: -7.17%; for `CCOC(=O)c1sc(=NC(=O)c2ccc(Br)cc2)n(C)c1C`: -3.76%; for `COc1cccc(CNc2nc3cc(-c4csc5ccccc45)sc3c(=O)n2C)c1`: -2.77%. Same read-out and setting: in the case of `COc1cc(/C=N/O)cc(Br)c1OS(=O)(=O)c1ccc(C)cc1` it was 4.61%; in that of `COC(=O)CNC(=O)c1ccccc1[N+](=O)[O-]`, -2.66%.

Take `Clc1ccc(-c2cccc3nccn23)cc1`: the max response, negative = inhibition is -1.38%. Consider `CN(C)/C=C1\C=C(c2ccccc2)OC1=O`, for which the max response, negative = inhibition was -6%.

With `Cc1ccccc1NC(=O)Cc1nc(COC(=O)C(C)(C)Oc2ccc(Cl)cc2)cs1`, the max response, negative = inhibition was -1.61%. Take `Cc1cc2nc3c(=O)n(Cc4ccccc4)c(=O)[nH]c3nc2cc1N`: the Potency was 3.36 µM (active). For the compound `CC(=O)Nc1cccc(Nc2ccc(C#N)cc2)c1`, the max response, negative = inhibition is 0.998%. For `CC/S(CC1CC1(Cl)Cl)=N\S(=O)(=O)c1ccc(C)cc1` (centres undefined), the max response, negative = inhibition is -0.46%. Turning to `C=CCC[C@@H](CCCCC)OC(=O)/C=C/[C@@H](O)[C@H](O)C[C@H](O)CC=C`, the max response, negative = inhibition is -3.6%.

With `CCOC(=O)c1cc2n(c1N)-c1ccccc1C2=O`, the Potency is 2.67 µM (active). In the case of `COc1cccc(-c2cc(C(=O)N/N=C/c3ccc(OC)c(COC(C)=O)c3)c3ccccc3n2)c1`, the Potency is 29.9 µM (active). With `Cc1ccccc1S(=O)(=O)Cc1ccc(C(=O)NCCN2CCCCC2C)o1` (centres undefined), the max response, negative = inhibition is 1.66%. The same measure, in the same setting: the same measure for `Cc1ccc(C(=O)N(CN2CCCC2=O)c2ccc(F)cc2)cc1`: -5.15%; for `Cc1ccc(S(=O)(=O)N2C[C@H]3C(=O)C[C@@H](c4cccc5ccccc45)N(S(=O)(=O)c4ccc(C)cc4)[C@H]3C[C@H]2c2ccc(Cl)cc2)cc1`: -18.3%. For the compound `Cc1ccc(-c2nc3ccc(Cl)cn3c2Cc2ccccc2)cc1`, the max response, negative = inhibition is -1.46%. For `COc1ccc(S(=O)(=O)NCC(=O)NCc2cc(=O)n(C)c(=O)n2C)cc1F`, the max response, negative = inhibition was -15.2%. Consider `CC1Cc2[nH][nH]c(=O)c2C(C2CC2)O1` (centres undefined), for which the max response, negative = inhibition is -23.1%.

Regarding `CC(c1ccco1)N(C(=O)Nc1ccccc1)C1CCCCC1` (centres undefined), the max response, negative = inhibition is -2.64%. Same read-out and setting: in the case of `CC(=O)Nc1cccc(-c2cc(NC=O)c3ncc(-c4ccc(F)c(Cl)c4)n3c2)c1` it was -21.6%; in that of `O=C(NCC(O)c1nc2ccccc2[nH]1)c1ccc(Br)cc1` (centres undefined), -3.2%. On to `COc1cc2ccc(C(C)=O)c(O)c2cc1OC`, for which the max response, negative = inhibition is -1.98%. For the compound `O=C(CCN1CCN(C/C=C/c2ccccc2)CC1)Nc1ccccc1Cl`, the max response, negative = inhibition was -3.16%.

The values above are taken from PubChem BioAssay AID720504 (National Center for Advancing Translational Sciences (NCATS), 2013).
